The panel holds about 83,000 compounds, 20% with a hit somewhere; the sample as a whole holds those more often.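 Compound tested at a single concentration for 48 hours in 96-well plates; a percent growth value below 10 was scored as active.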 A number with no mark means an inactive call. Activity calls are given as the source filed them.

Holding throughout (assay): NCI-60 one-dose screen, 48 h (100 = growth as untreated, 0 = no growth, -100 = all killed)
Common to all, as to conditions: 10 µM unless noted

Test [1] has as its system DU-145 prostate.
Test [2] deals with K-562 leukemia.
The test system of test [3] is MALME-3M melanoma.
Test [4] concerns MDA-MB-231 breast.
Test [5] concerns RXF 393 renal.
For test [6], the system named is SF-268 CNS.
The test system of test [7] is SF-295 CNS.
Test [8] has as its system SF-539 CNS.
In test [9] the test system is UACC-257 melanoma.
Test [10] relates to M14 melanoma.
The test system of test [11] is HCT-15 colon.
Test [12] has as its system HT29 colon.
For test [13], the system named is SNB-75 CNS.
For test [14], the system named is SNB-19 CNS.
Test [15] deals with U251 CNS.
The test system of test [16] is PC-3 prostate.
For test [17], the system named is SK-MEL-5 melanoma.
Test [18] deals with LOX IMVI melanoma.
The subject of test [19] is SK-MEL-28 melanoma.
Test [20] concerns UACC-62 melanoma.

In the case of `CCN(CC)CCN1C(=O)c2cccc3c(/C=C/CN4C(=O)c5cccc6cccc(c56)C4=O)ccc(c23)C1=O`, the growth in test [1] is 106%; in test [2], 19.7%; in test [3], 91.9%; in [4], 95.5%; in test [5], 74.2%; in [6] it was 93.5%. In addition, the growth was 108% in [7]; 92.5% in test [8]; 109% in test [9]; 105% in [10]; 95.8% in test [11]; 103% in test [12]. For the same compound, the growth in test [13] was 91.2%; in test [14], 96%; in [15] it was 105%; in test [16] it was 86.6%; in test [17], 94.3%; in test [18], 96.6%. For the same compound, the growth in test [19] is 109%.
`COc1ccc2c(c1)c(-c1nc(-c3c[nH]c4ncccc34)cs1)cn2CCCN1CCOCC1`: the growth in test [1] is 41.5%; in [2], -5.12% (active); in test [3], 5.55% (active); in [4], 9.85% (active); in test [5] it was -9.75% (active); in test [6] it was 43.9%. Further, the growth in test [7] is -34.4% (active); in test [8] it was 33.6%; in test [9], 49.9%; in [10], 10%; in [11], 13.7%; in test [12], -12.9% (active). Further, the growth was 21.4% in test [13]; 54.4% in test [14]; 16.3% in test [15]; 18.2% in test [16]; 31.6% in [17]; 44.1% in test [20]. In addition, the growth in test [19] was -54.1% (active).
`CO[C@H]1CC(=O)n2c3ccccc3c3c4c(c5c6ccccc6n1c5c32)C(=O)NC4=O`: the growth was 42.3% in [1]; 76.3% in test [2]; 50.2% in test [3]; 71.4% in test [4]; 62.4% in test [5]; 68.9% in [6]. Besides, the growth in test [7] was 11.3%; in test [8] it was 57%; in test [9] it was 73.5%; in test [10] it was 62.2%; in test [11], 62.4%; in test [12] it was 26.3%. The growth was 4.5% (active) in test [13]; 98.4% in [14]; 46.8% in [15]; 54.6% in test [16]; 60.7% in test [17]; 44.9% in [20]. Also, in test [19], the growth is 39.9%.
Turning to `CC[C@]12C=CCN3CC[C@@]4(c5ccc(OC)cc5N(C)[C@H]4[C@@](O)(C(=O)OC)[C@@H]1OC(=O)CCC[P+](c1ccccc1)(c1ccccc1)c1ccccc1)[C@@H]32`, the growth was 18% in [1]; 10.4% in test [2]; -12.4% (active) in [3]; 1.29% (active) in [4]; 28.9% in test [5]; 19.2% in test [6]. The growth was 23.3% in test [7]; 16.2% in [8]; -27.3% (active) in [9]; 17.7% in test [10]; 101% in test [11]; 2.42% (active) in test [12]. Moreover, the growth in [13] is -4.39% (active); in [14] it was 11%; in [15], 4.03% (active); in test [16], 2.13% (active); in test [17], -91.5% (active); in [20], -59.3% (active). Besides, the growth in [18] was 8.81% (active); in test [19] it was 20.9%.
In the case of `Cc1ccc(S(=O)(=O)Oc2ccc3sc4cccc(NCCN(C)C)c4c(=O)c3c2)cc1`, the growth in test [1] is -89.5% (active); in [2], -64.6% (active); in [3], -99.4% (active); in [4], -96.7% (active); in test [5], -87.4% (active); in test [6], -82.1% (active). Further, the growth in [7] was -92.3% (active); in test [8], -95.3% (active); in test [9], -80.6% (active); in test [10] it was -84.9% (active); in test [11], -94.2% (active); in [12] it was -60.6% (active). The growth is -92.9% (active) in [13]; -60% (active) in [14]; -78.6% (active) in test [15]; -86.4% (active) in test [16]; -99% (active) in test [17]; -96.5% (active) in test [18]. In addition, the growth in test [19] is -92.4% (active).
As to `COc1cc(OC)c(/C=C/C(=O)c2c(O)cc(OC)c(C3CCN(C)CC3)c2OC)c(OC)c1`, the growth in [1] was -36.2% (active); in [2] it was 9.67% (active); in test [3] it was -92.2% (active); in test [4] it was -68.1% (active); in [5], -75.1% (active); in [6], -70.9% (active). For the same compound, the growth in test [7] was -79.9% (active); in test [8], -91.4% (active); in [9] it was -81.7% (active); in [10] it was -92.7% (active); in [11] it was -58.1% (active); in [12], -73.4% (active). Besides, the growth is -8.19% (active) in test [13]; -55.9% (active) in test [14]; -85.6% (active) in [15]; -16.1% (active) in test [16]; -99% (active) in test [17]; -83.9% (active) in test [20]. Moreover, in test [19], the growth was -100% (active).
For `C=C1C(=O)O[C@H]2[C@H]1CC/C(COC(=O)/C=C\C(=O)NCc1ccc(Cn3c(=O)sn(CCCl)c3=O)cc1)=C\CC[C@@]1(C)O[C@@H]21`, the growth in [1] was 57.6%; in [2], 28.9%; in test [3], 43.6%; in test [4] it was 90%; in test [5] it was 56.3%; in test [6], 89%. Moreover, the growth in [7] was 103%; in test [8], 96.5%; in test [9] it was 81.8%; in test [10], 51.6%; in test [11], 44.8%; in [12] it was 86.6%. Besides, the growth in [13] was 99.5%; in [14] it was 111%; in test [15], 88.9%; in test [16], 94.6%; in [17] it was 101%; in test [18] it was 67.2%. In [19], the growth is 87%.
As for `CNC1=C([N+](=O)[O-])C(c2ccc(OC)cc2)C(C#N)=C(c2cccs2)O1` (stereo not drawn), the growth in test [1] was 113%; in test [2], 105%; in test [3], 98.6%; in test [4], 99.5%; in [5], 121%; in [6], 101%. Further, the growth was 101% in [7]; 100% in test [8]; 106% in test [9]; 103% in test [10]; 108% in [11]; 118% in [12]. For the same compound, the growth in test [13] is 95.5%; in [14], 105%; in test [15], 101%; in [16], 101%; in test [17], 100%; in test [20], 101%. Moreover, the growth in test [19] is 122%.
